# Experimental data published in PubChem BioAssay (NCI).
# About 83,000 compounds went through this panel and 20% of them were active in at least one assay; those are over-represented in the sample as a whole.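 Step 1: grow cells in 96-well plates. Step 2: add test compound at a single concentration. Step 3: incubate 48 h. Step 4: record percent growth.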 Unmarked numbers belong to inactive results. Activity calls are given as the source filed them. How the source made its calls: active means growth percent below 10; inactive means the rest.
# Legend:
# Experiment in all cases: NCI-60 one-dose screen, 48 h (100 = growth as untreated, 0 = no growth, -100 = all killed)
# Details in all cases: 10 µM unless noted
# NCI-H23 lung = system: NCI-H23 lung
# NCI-H226 lung = system: NCI-H226 lung
# NCI-H322M lung = system: NCI-H322M lung
# HOP-62 NSCLC = system: HOP-62 NSCLC
# NCI-H460 lung = system: NCI-H460 lung
# NCI-H522 lung = system: NCI-H522 lung
# A549/ATCC NSCLC = system: A549/ATCC NSCLC
# 786-0 renal = system: 786-0 renal
# COLO 205 colon = system: COLO 205 colon
# HOP-92 NSCLC = system: HOP-92 NSCLC
Structure (SMILES),growth (NCI-H23 lung),growth (NCI-H226 lung),growth (NCI-H322M lung),growth (HOP-62 NSCLC),growth (NCI-H460 lung),growth (NCI-H522 lung),growth (A549/ATCC NSCLC),growth (786-0 renal),growth (COLO 205 colon),growth (HOP-92 NSCLC) [%]
CC1CCCCN1CCCNC(=O)N/C(N)=N/c1nc2ccccc2s1 (stereo unspecified),58.8%,48.5%,77%,59.6%,42.2%,72.2%,47.3%,29.5%,-58.6% (active),
O=C(/C=C/Nc1ccc2oc(=O)ccc2c1)c1cc2cc(Br)ccc2oc1=O,98.8%,101%,104%,95.4%,114%,101%,101%,103%,131%,
COc1ccc(-c2nc3cc(C)ccc3n2CC(=O)N=Nc2c(O)[nH]c3ccccc23)cc1,-10.8% (active),-35.5% (active),33.1%,10.4%,-17.7% (active),42.1%,-34% (active),60.8%,7.85% (active),
O=C(/C=C/c1ccc(-c2ccccc2)cc1)c1nc2ccccc2n1Cc1ccc(F)cc1,47.5%,-13.9% (active),64.5%,36.1%,36.5%,64.1%,61.9%,30.7%,48.9%,
CCCSc1nc(Nc2ccc(S(N)(=O)=O)cc2)c(C#N)c(-c2ccc(Cl)cc2)n1,31.4%,-2.08% (active),21.9%,-2.6% (active),28.6%,16.6%,16.3%,-69.7% (active),46.8%,
Cc1ccc2c(c1)nc(-c1ccccc1)n2CC(=O)N=Nc1c(O)[nH]c2ccc(Br)cc12,-80.1% (active),-72.4% (active),-46.4% (active),-58.7% (active),-22.4% (active),-60.7% (active),-45.4% (active),-88.1% (active),-63% (active),
CC12CC[C@@H]3[C@]4(C)COC(c5cn[nH]c5-c5cccc(Cl)c5)O[C@@H]4CC[C@@]3(C)[C@@H]1CC(C1=CCOC1=O)O2 (stereo partly specified),43.5%,42.9%,52.1%,74.6%,33.7%,26.8%,26.7%,47.5%,18.3%,
Cn1cc(-c2cc(N)n3nc(-c4c[nH]c5ccccc45)cc3n2)c2cccnc21,47.6%,71.2%,44.7%,62.6%,2.29% (active),31.3%,51.7%,-81.3% (active),40.2%,
O=C(Cn1c2c(sc1=O)[C@H]1[C@@H](O)[C@@H](O)[C@H](O)[C@@H]1CS2)N1CCOCC1,105%,101%,107%,92.7%,106%,91.7%,106%,98.7%,116%,
C=CC(=O)Nc1ccc(C)c(Oc2ccc(Cl)cc2)c1,55.9%,41.7%,48.4%,63%,20.5%,3.62% (active),47.2%,55.1%,55.7%,
Cc1cccc(-c2nc(Nc3ccc(C)c(S(N)(=O)=O)c3)c3ccccc3n2)c1,12.9%,41.9%,34%,76.1%,,-30.5% (active),26.5%,10.8%,37.8%,
Cc1cc2c(cc1Cl)C(=O)/C(=C/c1ccc(F)cc1)O2,85.8%,84.3%,99.6%,93.7%,,65.8%,103%,89.8%,119%,93.4
Cc1sc2c(c1C)C(c1ccc(Cl)cc1)=N[C@@H](CC(=O)NCCCCCNC(=O)COc1ccc(C3CCC(=O)NC3=O)cc1)c1nnc(C)n1-2 (stereo partly specified),47.3%,8.38% (active),23.7%,16%,,3.85% (active),25.7%,26.5%,-61.7% (active),
S=C(NCCc1ccccc1)Nc1ccc(OCc2nc3ccccc3[nH]2)cc1,104%,108%,100%,103%,,101%,101%,105%,109%,
O=c1oc2ccc(Br)cc2cc1C1=CSc2nc3sc4c(c3c(=O)n2N=C1)CCCC4,96.6%,92.5%,96.6%,80.6%,,88.5%,105%,120%,105%,
